# Assay results from PubChem BioAssay (NCI).
# Several values for one entry are separate records, joined by “and”; a condition that tells them apart may be missing. Identical values can stand only once. Compounds without any hit were thinned out: in the full panel of roughly 83,000, 20% have a hit.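 Compound tested at a single concentration for 48 hours in 96-well plates; a percent growth value below 10 was scored as active.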 A number with no mark means an inactive call. Activity calls are given as the source filed them.
# How the values were obtained:
# Experiment in all cases: NCI-60 one-dose screen, 48 h (100 = growth as untreated, 0 = no growth, -100 = all killed)
# Settings in all cases: 10 µM unless noted
# HCT-15 colon = system: HCT-15 colon
# HT29 colon = system: HT29 colon
# SNB-75 CNS = system: SNB-75 CNS
# SNB-19 CNS = system: SNB-19 CNS
# U251 CNS = system: U251 CNS
# PC-3 prostate = system: PC-3 prostate
# UACC-62 melanoma = system: UACC-62 melanoma
# LOX IMVI melanoma = system: LOX IMVI melanoma
# SK-MEL-28 melanoma = system: SK-MEL-28 melanoma
# SK-MEL-5 melanoma = system: SK-MEL-5 melanoma
Compound,growth (HCT-15 colon),growth (HT29 colon),growth (SNB-75 CNS),growth (SNB-19 CNS),growth (U251 CNS),growth (PC-3 prostate),growth (UACC-62 melanoma),growth (LOX IMVI melanoma),growth (SK-MEL-28 melanoma),growth (SK-MEL-5 melanoma)
COC(=O)[C@@H](C)C[C@H](Cc1ccccc1)NC(=O)c1cccc([C@@H](C[C@H](C(C)C)N(C)C(=O)[C@@H](NC(=O)[C@H]2CCCCN2C)C2CC2)OC(C)=O)n1,8.07% (active),-8.46% (active),27.6%,30%,4.48% (active),18.8%,41.4%,12.2%,62%,
C[C@@]12CCCc3coc(c31)C(=O)c1cc3c(cc12)C(=O)C1=C(NCCS1(=O)=O)C3=O,8.66% (active),-4.92% (active),-87.5% (active),-68.8% (active),-61% (active),-6.62% (active),,-42.7% (active),-9.02% (active),
O=C(NC1=NCC[Se]1)c1ccccc1O,82%,92.1%,67.3%,68.5%,44%,,76.2%,42.9%,61.3%,80.9%
CC(Oc1ccc(-c2ccccc2)cc1)C(=O)O (centres undefined),108%,103%,91.6%,97%,97.4%,101%,,104%,110%,97%
Cc1cc[c-]cc1.Fc1c[c-]c(-c2ccccn2)c(F)c1.[Pt+2].c1ccc([PH+](c2ccccc2)c2ccccn2)cc1,74.1%,22.9%,22.7%,49.5%,27%,,64.5%,31.2%,39.4%,77.5%
O=P(O)(Nc1ccccc1)Nc1ccccc1,119%,94.3%,81.9%,95.3%,99.3%,91.5%,,92.7%,148%,94.4%
CC(=O)Cc1ccc2c(c1)OCO2,113%,98.6%,117%,98.8%,103%,106%,,100%,130%,
CC[C@H](C)[C@H](NC(=O)c1cnccn1)C(=O)N(C)[C@H](C[C@@H](OC(C)=O)c1nc(C(=O)N[C@@H](Cc2ccccc2)C[C@H](C)C(=O)OC)cs1)C(C)C,6.99% (active),-5.79% (active),15%,31.9%,10.3%,21.7%,34.2%,17.5%,59.2%,
CC[C@H](C)[C@H](NC(=O)[C@H]1CCCCN1C)C(=O)N(C)[C@H](C[C@@H](OC(C)=O)c1nc(C(=O)NC23C4C5C2C2C3C4C52C(=O)OC)cs1)C(C)C (some centres undefined),9.18% (active),-5.46% (active),22.9%,28.1%,10.8%,23.5%,43.8%,7.09% (active),59.1%,
O=C(Cc1ccccc1)c1ccccc1,102%,106%,86.8%,109%,94.5%,98.2%,,106%,113%,99.6%
O=C(O)C(Br)CBr (centres undefined),90.8%,97.6%,89.5%,107%,97%,94.3%,,94.3%,110%,
C/C=C(/C)C(=O)O[C@H]1CC[C@@]2(C)[C@@H]3CC[C@H]4[C@]5(O)C[C@H](O)[C@@]6(O)[C@@H](CN7C[C@@H](C)CC[C@H]7[C@@]6(C)O)[C@]5(O)C[C@@]42O[C@@]13O,98.4%,92.4%,79.9%,112%,103%,,127%,104%,124%,102%
N#CC(NC(=O)CCl)=C(Cl)Cl,-21.1% (active),-49.2% (active),66.6%,60.3%,9.19% (active),37.7%,-5.68% (active),-56.4% (active),-39.9% (active),
CCCC[C@H]1C(=O)O[C@H](C)[C@H](NC(=O)c2cccc(NC=O)c2O)C(=O)O[C@@H](C)[C@@H]1OC(=O)CC(C)C,39.9%,49.5%,56.8%,44.4%,42.9%,32.9%,34%,32.9%,83.9%,
Cc1cc(C(C)(C)C)ccc1O,109%,106%,102%,111%,94.2%,93.6%,109%,94.9%,110%,
O=[P+](O)c1cccnc1,106%,93.7%,94.3%,106%,99.6%,96.7%,,98.1%,106%,102%
C[C@]12C[C@H](c3ccoc3)OC(=O)[C@H]1CC[C@@]1(C)[C@@H]2[C@H]2C=C[C@]1(O)C(=O)O2,101%,82.3%,78.3%,102%,97.8%,,92.5%,106%,109%,106%
N#CCCc1ccccc1,98.3%,104%,86.3%,97.7%,105%,108%,,102%,108%,
O=c1[nH]c(=O)n(Cl)c(=O)n1Cl,111% and 108%,106% and 112%,124% and 105%,106% and 98.2%,98.5% and 113%,98.8% and 98%,98.7% and 101%,109% and 105%,117% and 122%,
CC1=C([Te]c2ccccc2)C(=O)c2ccccc2C1=O,-43.6% (active),-22.7% (active),-25.6% (active),2.43% (active),-30.1% (active),-30.8% (active),-24.9% (active),-41.7% (active),-64.4% (active),
Cc1cc(NC(=O)NCCCOc2ccc(N3C(N)=NC(N)=NC3(C)C)cc2Cl)ccc1S(=O)(=O)F,90.2%,4.91% (active),53.1%,27.7%,15.8%,11.9%,25.2%,14.4%,48.9%,
O=Cc1cn(Cc2ccccc2)c2ccccc12,106%,92%,67.8%,93.8%,68.5%,95%,,79.4%,216%,85.5%
N#CCN(CC#N)[N+](=O)[O-],108%,103%,89.8%,99.1%,104%,,98.2%,109%,106%,103%
Nc1ccc(P(=O)(O)O)cc1,97.4% and 95.9%,104% and 103%,95% and 94.5%,108% and 107%,102% and 94.7%,99.5% and 92.7%,110% and 99.8%,89.1% and 98%,117% and 111%,
Cc1nnc([S-])o1.[Au+].c1ccc([PH+](c2ccccc2)c2ccccc2)cc1,8.98% (active),61.1%,29.3%,29.2%,10.1%,57.7%,,13.2%,32.8%,26.7%
Cc1ccc(N2CCN(CCC#N)CC2)cc1,97.2%,103%,79.5%,87.9%,97.8%,92.5%,98.6%,101%,98.7%,
C#COc1cccc(Nc2ncnc3cc(NC(=O)CF)ccc23)c1,28.6% [6.25 µM],4.41% [6.25 µM] (active),48.2% [6.25 µM],33.7% [6.25 µM],23.1% [6.25 µM],36% [6.25 µM],,36.8% [6.25 µM],60.4% [6.25 µM],36.2% [6.25 µM]
